Measurements: the supplement of paper PMC10849652
Of roughly 8,800 targets only a part is listed; those with a hit were picked by preference. About 0.5% of all pairs of compound and target were hits.

Assays:
Experiment in all cases: log2 fold change, soluble protein after heating vs DMSO (PISA); higher = thermal stabilisation; K562 lysate, 10 uM; active = over 0.2 and 3.5 SD of the protein, either way, in both replicates (recomputed)
erlotinib = compound: C#Cc1cccc(Nc2ncnc3cc(OCCOC)c(OCCOC)cc23)c1 [erlotinib]
Summary of the method: (§1)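 To prepare the extract, K562 pellets were dounce-homogenised in PBS pH 7.4 with 1 mM MgCl2, giving crude material at 1 mg/mL protein. This was treated with 10 μM compound for 30 min, then heated in aliquots for 3 min over 48°C-58°C before pooling and addition of NP-40 to 0.5% at 4°C. Centrifugation at 21,000xg for 90 min left soluble protein in the supernatant, which TMTpro 16plex LC-MS/MS quantified with equalised channel sums. Results are log-two fold changes in thermal stability compared with solvent controls, from duplicates.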

[1] = compound: C/C(=N\NC(=O)C1=CC(=CC=C1)S(=O)(=O)N2CCOCC2)/C3=C(C=CC(=C3)Cl)O
Summary of the method: as §1

[2] = compound: C1=CC(=CC=C1C2=NC3=C(N2)C=C(C=C3)C(=O)N)OC4=CC=C(C=C4)Cl
Summary of the method: as §1

[3] = compound: C1=CC2=C(C=CC(=C2)/C=C\3/C(=O)NC(=NCC4=CC=CS4)S3)N=C1
Summary of the method: as §1

[4] = compound: C1=CC2=NC=CN=C2C=C1/C=C/3\C(=O)NC(=O)S3
Summary of the method: as §1

[5] = compound: C1=CC=C(C=C1)C2=NC(=C(N2)C3=CC=NC=C3)C4=CC(=C(C=C4)Cl)O
Summary of the method: as §1

[6] = compound: C1=CC=C2C(=C1)C3=NNC4=CC=CC(=C43)C2=O
Summary of the method: as §1

[7] = compound: C1CCN(C1)C(=O)NC2=CC=CC(=C2)NC3=NC=C(C(=N3)NCCC4=CN=CN4)Br
Summary of the method: as §1

[8] = compound: C1CN(CCC1(CC2=CC=C(C=C2)Cl)N)C3=NC=NC4=C3C=CN4
Summary of the method: as §1

IRAK-1-4 Inhibitor I = compound: C1COCCN1CCN2C3=CC=CC=C3N=C2NC(=O)C4=CC(=CC=C4)[N+](=O)[O-] [IRAK-1-4 Inhibitor I]
Summary of the method: as §1

ibrutinib = compound: C=CC(=O)N1CCC[C@@H](n2nc(-c3ccc(Oc4ccccc4)cc3)c3c(N)ncnc32)C1 [ibrutinib]
Summary of the method: as §1

[9] = compound: CC(=O)c1cnc2ccc(-c3cc(Cl)c(O)c(Cl)c3)nc2c1N[C@H]1CC[C@H](CN(C)C)CC1
Summary of the method: as §1

ralimetinib = compound: CC(C)(C)Cn1c(N)nc2ccc(-c3[nH]c(C(C)(C)C)nc3-c3ccc(F)cc3)nc21 [ralimetinib]
Summary of the method: as §1

[10] = compound: CC(C)(O)CC(=O)NCCn1ccc2ncnc(Nc3ccc(Oc4cccc(C(F)(F)F)c4)c(Cl)c3)c21
Summary of the method: as §1

[11] = compound: CC(C)C1=C2N=C(C=C(N2N=C1)NCC3=CC=CC=C3)NCCCCCCN
Summary of the method: as §1

[12] = compound: CC1=C(C(CC(=O)N1)C2=CC=C(C=C2)C(F)(F)F)C(=O)NC3=C(C=C4C(=C3)C=NN4)F
Summary of the method: as §1

[13] = compound: CC1=C(C2=C(C=C1)C(=O)C3=CC=CC=C3N2CCCN)C
Summary of the method: as §1

[14] = compound: CC1=C(C=C(C=C1)NC(=O)C2=CC(=CC=C2)C(C)(C)C#N)NC3=CC4=C(C=C3)N=CN(C4=O)C
Summary of the method: as §1

[15] = compound: CC1=C(C=C(C=C1)NC(=O)C2=CC(=CC=C2)N(C)C)NC(=O)C3=CC=C(C=C3)O
Summary of the method: as §1

[16] = compound: CC1=CC=C(C=C1)SC2=C3C=C(SC3=CN=C2)C(=O)N
Summary of the method: as §1

Measured: log2 fold change

AURKAIP1 (UniProt Q9NWT8)
active: [5] 0.432 | [15] -0.417
inactive: erlotinib -0.062 | [1] -0.093 | [2] 0.046 | [3] -0.031 | [4] -0.019 | [6] 0.025 | [7] -0.032 | [8] 0.064 | IRAK-1-4 Inhibitor I 0.095 | ibrutinib -0.055 | [9] -0.095 | ralimetinib -0.363 | [10] -0.222 | [11] 0.021 | [12] 0.029 | [13] -0.012 | [14] 0.135 | [16] -0.013

CCDC186 (UniProt Q7Z3E2)
inactive: erlotinib -0.018 | [1] 0.026 | [2] 0.01 | [3] 0.007 | [4] -0.03 | [5] -0.009 | [6] -0.027 | [7] -0.039 | [8] 0.007 | IRAK-1-4 Inhibitor I 0.016 | ibrutinib 0.024 | [9] -0.025 | ralimetinib -0.001 | [10] -0.056 | [11] -0.086 | [12] 0.006 | [13] 0.021 | [14] -0.016 | [15] 0 | [16] -0.023

CDK13 (UniProt Q14004)
Chain of UniProt Q14004 (Q14004 whole entry, looked up): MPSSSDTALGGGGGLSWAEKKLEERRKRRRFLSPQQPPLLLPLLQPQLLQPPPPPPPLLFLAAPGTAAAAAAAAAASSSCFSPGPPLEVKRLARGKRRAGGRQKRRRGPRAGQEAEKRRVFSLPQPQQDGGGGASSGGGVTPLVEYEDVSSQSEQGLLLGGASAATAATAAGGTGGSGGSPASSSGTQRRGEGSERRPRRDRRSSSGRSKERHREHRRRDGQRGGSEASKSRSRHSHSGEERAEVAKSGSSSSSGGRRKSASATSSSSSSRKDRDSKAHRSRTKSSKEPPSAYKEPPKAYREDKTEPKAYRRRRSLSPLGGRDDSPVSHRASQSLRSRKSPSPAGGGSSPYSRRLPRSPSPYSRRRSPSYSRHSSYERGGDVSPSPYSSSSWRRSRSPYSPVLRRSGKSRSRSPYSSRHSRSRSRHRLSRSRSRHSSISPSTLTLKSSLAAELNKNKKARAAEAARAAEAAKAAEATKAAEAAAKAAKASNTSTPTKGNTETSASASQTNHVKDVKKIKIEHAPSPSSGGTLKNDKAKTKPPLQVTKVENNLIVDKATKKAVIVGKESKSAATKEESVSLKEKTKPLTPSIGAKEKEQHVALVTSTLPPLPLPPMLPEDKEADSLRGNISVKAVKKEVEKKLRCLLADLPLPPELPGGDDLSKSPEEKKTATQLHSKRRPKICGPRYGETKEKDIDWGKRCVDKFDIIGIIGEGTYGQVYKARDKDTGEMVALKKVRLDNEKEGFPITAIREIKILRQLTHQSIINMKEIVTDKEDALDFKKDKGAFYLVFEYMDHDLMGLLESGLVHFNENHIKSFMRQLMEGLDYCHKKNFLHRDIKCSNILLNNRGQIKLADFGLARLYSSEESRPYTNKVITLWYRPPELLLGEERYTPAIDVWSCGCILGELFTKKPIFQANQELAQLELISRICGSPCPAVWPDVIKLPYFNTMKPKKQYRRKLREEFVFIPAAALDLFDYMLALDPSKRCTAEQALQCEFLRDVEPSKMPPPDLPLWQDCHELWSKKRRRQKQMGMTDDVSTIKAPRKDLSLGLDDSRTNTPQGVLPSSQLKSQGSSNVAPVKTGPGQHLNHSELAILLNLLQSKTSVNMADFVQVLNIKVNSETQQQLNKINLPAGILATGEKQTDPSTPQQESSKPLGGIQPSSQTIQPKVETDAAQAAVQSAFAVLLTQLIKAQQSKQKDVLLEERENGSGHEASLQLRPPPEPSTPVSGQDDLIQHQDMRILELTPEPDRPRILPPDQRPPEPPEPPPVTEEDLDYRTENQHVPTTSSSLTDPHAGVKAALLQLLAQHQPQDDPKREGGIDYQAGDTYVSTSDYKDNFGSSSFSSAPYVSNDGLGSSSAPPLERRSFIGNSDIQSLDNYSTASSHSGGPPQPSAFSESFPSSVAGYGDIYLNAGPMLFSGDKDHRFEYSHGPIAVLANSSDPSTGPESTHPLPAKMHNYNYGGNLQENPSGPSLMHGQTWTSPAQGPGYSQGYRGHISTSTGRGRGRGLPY
inactive: erlotinib -0.136 | [1] -0.041 | [2] -0.089 | [3] -0.052 | [4] 0.01 | [5] -0.071 | [6] 0.127 | [7] 0.091 | [8] -0.025 | IRAK-1-4 Inhibitor I -0.044 | ibrutinib -0.038 | ralimetinib 0.031 | [10] 0.141 | [11] -0.056 | [12] -0.039 | [13] 0.041 | [14] -0.104 | [15] -0.028 | [16] -0.022
active: [9] 0.271

CCNH (UniProt P51946)
Chain of UniProt P51946 (P51946 whole entry, looked up): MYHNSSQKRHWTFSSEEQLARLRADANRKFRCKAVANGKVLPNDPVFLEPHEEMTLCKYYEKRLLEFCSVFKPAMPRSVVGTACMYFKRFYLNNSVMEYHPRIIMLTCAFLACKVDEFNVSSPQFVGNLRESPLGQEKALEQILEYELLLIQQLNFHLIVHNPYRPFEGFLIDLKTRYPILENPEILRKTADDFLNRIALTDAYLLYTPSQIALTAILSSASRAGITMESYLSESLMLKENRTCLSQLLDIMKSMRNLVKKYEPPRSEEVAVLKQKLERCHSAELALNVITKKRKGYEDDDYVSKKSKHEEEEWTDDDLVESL
inactive: erlotinib 0.018 | [1] -0.018 | [2] 0.074 | [3] -0.055 | [4] -0.029 | [5] 0 | [6] -0.021 | [7] -0.047 | [8] 0.012 | IRAK-1-4 Inhibitor I -0.005 | ibrutinib 0.018 | [9] -0.149 | ralimetinib -0.001 | [10] -0.064 | [11] -0.058 | [12] -0.044 | [13] -0.025 | [14] -0.044 | [15] 0.018 | [16] -0.016

BCAR1 isoform 6 (UniProt P56945)
inactive: erlotinib 0.005 | [1] -0.043 | [2] 0.052 | [3] 0.048 | [4] -0.019 | [5] 0.019 | [6] -0.063 | [7] 0.041 | [8] 0.021 | IRAK-1-4 Inhibitor I -0.017 | ibrutinib 0.024 | [9] 0.02 | ralimetinib -0.009 | [10] 0 | [11] 0.01 | [12] 0.03 | [13] -0.056 | [14] -0.014 | [15] 0.006 | [16] -0.033

BNIP1 (UniProt Q12981)
Chain of UniProt Q12981 (Q12981 whole entry, looked up): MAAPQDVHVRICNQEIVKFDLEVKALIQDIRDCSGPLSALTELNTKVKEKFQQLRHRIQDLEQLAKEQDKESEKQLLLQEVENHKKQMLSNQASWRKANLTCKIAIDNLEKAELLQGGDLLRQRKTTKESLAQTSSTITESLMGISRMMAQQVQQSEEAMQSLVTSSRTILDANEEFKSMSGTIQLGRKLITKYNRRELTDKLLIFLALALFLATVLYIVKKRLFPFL
inactive: erlotinib -0.028 | [1] 0.05 | [2] -0.048 | [3] -0.011 | [4] -0.026 | [5] 0.071 | [6] -0.009 | [7] 0.002 | [8] 0.018 | IRAK-1-4 Inhibitor I -0.004 | ibrutinib 0.038 | [9] 0.005 | ralimetinib 0.01 | [10] -0.011 | [11] 0.051 | [12] 0.046 | [13] 0.005 | [14] 0.002 | [15] 0.024 | [16] 0.012

CASC4 (UniProt Q6P4E1)
inactive: erlotinib -0.005 | [1] 0.004 | [2] -0.035 | [3] 0.003 | [4] -0.049 | [5] -0.02 | [6] -0.119 | [7] -0.013 | [8] 0.047 | IRAK-1-4 Inhibitor I -0.008 | ibrutinib 0.001 | [9] -0.032 | ralimetinib -0.029 | [10] -0.008 | [11] -0.012 | [12] -0.055 | [13] 0.057 | [14] -0.016 | [15] 0.029 | [16] -0.036

C12orf45 (UniProt Q8N5I9)
Chain of UniProt Q8N5I9 (Q8N5I9 whole entry, looked up): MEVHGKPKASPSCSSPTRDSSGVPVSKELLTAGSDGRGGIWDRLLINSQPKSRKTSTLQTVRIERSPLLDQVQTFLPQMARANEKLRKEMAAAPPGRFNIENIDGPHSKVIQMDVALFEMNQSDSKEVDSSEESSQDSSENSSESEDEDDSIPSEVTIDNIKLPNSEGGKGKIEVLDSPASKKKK
inactive: erlotinib -0.038 | [1] -0.113 | [2] 0.027 | [3] 0.009 | [4] -0.037 | [5] 0.009 | [6] 0.009 | [7] -0.018 | [8] 0.009 | IRAK-1-4 Inhibitor I -0.002 | ibrutinib 0.027 | [9] 0.003 | ralimetinib 0.005 | [10] 0.014 | [11] 0.033 | [12] -0.021 | [13] -0.02 | [14] -0.018 | [15] 0.02 | [16] -0.043

BCKDHB (UniProt P21953)
Chain of UniProt P21953 (P21953 whole entry, looked up): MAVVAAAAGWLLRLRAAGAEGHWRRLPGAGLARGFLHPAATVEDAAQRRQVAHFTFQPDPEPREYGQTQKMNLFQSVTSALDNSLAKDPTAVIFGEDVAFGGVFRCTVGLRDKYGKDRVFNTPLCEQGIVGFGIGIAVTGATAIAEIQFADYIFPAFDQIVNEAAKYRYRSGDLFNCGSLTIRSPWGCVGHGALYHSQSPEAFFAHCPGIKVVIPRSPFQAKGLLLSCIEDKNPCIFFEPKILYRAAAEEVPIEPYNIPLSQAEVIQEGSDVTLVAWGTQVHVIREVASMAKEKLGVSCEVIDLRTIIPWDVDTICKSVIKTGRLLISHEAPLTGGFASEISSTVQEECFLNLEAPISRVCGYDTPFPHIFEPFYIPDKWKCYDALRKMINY
inactive: erlotinib 0.013 | [1] -0.034 | [2] 0.033 | [3] -0.089 | [4] 0.049 | [5] -0.098 | [6] -0.117 | [7] 0.065 | [8] -0.012 | IRAK-1-4 Inhibitor I 0.134 | ibrutinib -0.102 | [9] 0.025 | ralimetinib 0.003 | [10] -0.01 | [11] -0.037 | [12] 0.016 | [13] -0.022 | [14] -0.078 | [15] 0.071 | [16] 0.024

CEP120 (UniProt Q8N960)
Chain of UniProt Q8N960 (Q8N960 whole entry, looked up): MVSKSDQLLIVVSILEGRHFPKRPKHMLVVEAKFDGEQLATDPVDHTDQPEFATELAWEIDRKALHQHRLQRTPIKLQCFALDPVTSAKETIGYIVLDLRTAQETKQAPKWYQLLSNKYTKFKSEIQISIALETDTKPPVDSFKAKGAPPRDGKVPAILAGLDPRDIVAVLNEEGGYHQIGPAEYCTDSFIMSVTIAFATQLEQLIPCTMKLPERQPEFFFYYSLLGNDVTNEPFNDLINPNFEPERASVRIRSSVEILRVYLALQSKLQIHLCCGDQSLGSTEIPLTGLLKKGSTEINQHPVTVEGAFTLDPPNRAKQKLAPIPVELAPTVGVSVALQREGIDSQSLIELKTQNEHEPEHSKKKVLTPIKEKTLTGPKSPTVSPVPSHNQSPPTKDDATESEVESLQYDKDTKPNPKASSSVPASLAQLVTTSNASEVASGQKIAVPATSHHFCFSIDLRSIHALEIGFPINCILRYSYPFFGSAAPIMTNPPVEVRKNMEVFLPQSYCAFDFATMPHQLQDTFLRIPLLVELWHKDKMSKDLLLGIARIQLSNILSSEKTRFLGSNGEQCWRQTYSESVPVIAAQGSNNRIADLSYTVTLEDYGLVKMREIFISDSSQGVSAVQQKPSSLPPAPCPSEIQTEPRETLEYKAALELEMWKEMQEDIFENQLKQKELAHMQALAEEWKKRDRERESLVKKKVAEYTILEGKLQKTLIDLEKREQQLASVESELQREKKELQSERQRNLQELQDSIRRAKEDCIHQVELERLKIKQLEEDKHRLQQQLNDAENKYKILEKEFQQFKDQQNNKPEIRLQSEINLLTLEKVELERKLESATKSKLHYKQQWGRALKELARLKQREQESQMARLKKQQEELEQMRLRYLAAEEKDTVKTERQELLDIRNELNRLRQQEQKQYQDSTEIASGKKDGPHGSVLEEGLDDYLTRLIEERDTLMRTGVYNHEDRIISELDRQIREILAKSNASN
inactive: erlotinib 0.044 | [1] -0.124 | [2] -0.03 | [3] -0.02 | [4] 0.004 | [5] -0.007 | [6] -0.142 | [7] 0.168 | [8] 0.215 | IRAK-1-4 Inhibitor I 0.018 | ibrutinib -0.02 | [9] -0.061 | ralimetinib -0.076 | [10] -0.132 | [11] 0.001 | [12] -0.174 | [13] -0.224 | [14] -0.015 | [15] 0.001 | [16] -0.085

BRD4 (UniProt O60885)
inactive: erlotinib -0.001 | [1] -0.011 | [2] 0.059 | [3] 0.013 | [4] -0.007 | [5] 0.05 | [6] -0.061 | [7] -0.016 | [8] 0.032 | IRAK-1-4 Inhibitor I 0.028 | ibrutinib -0.011 | [9] -0.017 | ralimetinib 0.023 | [10] -0.042 | [11] -0.016 | [12] -0.006 | [13] 0.001 | [14] 0.061 | [15] 0.006 | [16] -0.021

BTAF1 (UniProt O14981)
inactive: erlotinib 0.044 | [1] -0.035 | [2] -0.01 | [3] -0.002 | [4] -0.003 | [5] 0.002 | [6] 0.002 | [7] -0.017 | [8] 0.022 | IRAK-1-4 Inhibitor I -0.034 | ibrutinib -0.016 | [9] -0.003 | ralimetinib 0.01 | [10] -0.008 | [11] 0.003 | [12] 0.018 | [13] 0.023 | [14] 0 | [15] 0.025 | [16] -0.012

CASP9 (UniProt P55211)
Chain of UniProt P55211 (P55211 whole entry, looked up): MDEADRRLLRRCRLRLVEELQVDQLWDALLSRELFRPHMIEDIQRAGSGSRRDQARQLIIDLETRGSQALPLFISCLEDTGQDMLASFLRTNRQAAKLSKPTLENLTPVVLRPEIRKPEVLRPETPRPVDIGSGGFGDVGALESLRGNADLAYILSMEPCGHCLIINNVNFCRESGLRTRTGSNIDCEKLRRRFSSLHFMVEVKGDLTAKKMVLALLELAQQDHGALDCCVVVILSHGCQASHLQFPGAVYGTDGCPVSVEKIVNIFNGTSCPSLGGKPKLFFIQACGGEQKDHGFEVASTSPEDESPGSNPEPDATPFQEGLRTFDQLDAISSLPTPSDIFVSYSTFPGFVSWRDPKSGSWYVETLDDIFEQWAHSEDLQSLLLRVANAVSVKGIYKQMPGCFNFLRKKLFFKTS
inactive: erlotinib -0.007 | [1] 0.008 | [2] 0.008 | [3] 0.03 | [4] 0.069 | [5] -0.002 | [6] -0.008 | [7] 0.014 | [8] 0.006 | IRAK-1-4 Inhibitor I 0.034 | ibrutinib -0.039 | [9] -0.06 | ralimetinib 0.04 | [10] -0.06 | [11] -0.017 | [12] 0.01 | [13] -0.003 | [14] -0.01 | [15] 0.011 | [16] -0.012

CDK9 isoform 2 (UniProt P50750)
Chain of UniProt P50750 (P50750 whole entry, looked up): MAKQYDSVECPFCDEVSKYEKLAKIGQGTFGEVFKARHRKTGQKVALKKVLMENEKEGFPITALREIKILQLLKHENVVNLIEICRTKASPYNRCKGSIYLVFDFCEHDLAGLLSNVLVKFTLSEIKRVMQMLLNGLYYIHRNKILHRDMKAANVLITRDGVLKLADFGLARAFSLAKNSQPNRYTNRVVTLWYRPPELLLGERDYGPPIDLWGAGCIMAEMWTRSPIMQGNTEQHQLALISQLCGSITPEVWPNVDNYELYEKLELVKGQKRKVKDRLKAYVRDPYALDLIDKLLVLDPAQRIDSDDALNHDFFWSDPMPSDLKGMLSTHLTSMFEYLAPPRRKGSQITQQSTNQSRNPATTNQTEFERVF
inactive: erlotinib -0.055 | [1] -0.054 | [2] 0.195 | [3] 0.019 | [4] 0.02 | [5] -0.01 | [6] 0.019 | [7] 0.102 | [8] 0.005 | IRAK-1-4 Inhibitor I -0.002 | ibrutinib -0.042 | [9] 0.269 | ralimetinib 0.013 | [10] 0.026 | [11] -0.092 | [12] -0.026 | [13] -0.021 | [14] -0.032 | [15] 0.004 | [16] -0.021

CHD5 (UniProt Q8TDI0)
inactive: erlotinib 0.008 | [1] -0.004 | [2] -0.031 | [3] 0.056 | [4] -0.035 | [5] 0.043 | [6] -0.072 | [7] 0.058 | [8] -0.003 | IRAK-1-4 Inhibitor I -0.016 | ibrutinib -0.063 | [9] 0.015 | ralimetinib 0 | [10] 0.005 | [11] -0.011 | [12] 0.026 | [13] -0.026 | [14] -0.005 | [15] 0.029 | [16] 0.01

CELF1 isoform 4 (UniProt Q92879)
Chain of UniProt Q92879 (Q92879 whole entry, looked up): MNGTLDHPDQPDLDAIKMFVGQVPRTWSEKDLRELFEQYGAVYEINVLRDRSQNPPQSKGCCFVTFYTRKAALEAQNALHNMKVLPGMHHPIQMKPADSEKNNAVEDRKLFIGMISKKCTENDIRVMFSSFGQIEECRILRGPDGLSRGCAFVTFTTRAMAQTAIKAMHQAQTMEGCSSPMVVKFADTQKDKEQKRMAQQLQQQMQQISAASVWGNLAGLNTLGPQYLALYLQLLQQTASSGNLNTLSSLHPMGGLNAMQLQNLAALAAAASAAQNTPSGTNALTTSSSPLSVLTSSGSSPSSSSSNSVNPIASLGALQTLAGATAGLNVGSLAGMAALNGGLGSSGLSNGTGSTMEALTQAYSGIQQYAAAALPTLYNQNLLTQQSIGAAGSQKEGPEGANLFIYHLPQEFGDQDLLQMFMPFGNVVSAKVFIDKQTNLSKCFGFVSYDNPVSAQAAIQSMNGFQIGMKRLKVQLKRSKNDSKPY
active: [14] -0.331
inactive: erlotinib -0.101 | [1] -0.039 | [2] 0.013 | [3] 0.055 | [4] 0 | [5] -0.031 | [6] -0.03 | [7] -0.002 | [8] -0.043 | IRAK-1-4 Inhibitor I -0.045 | ibrutinib 0.027 | [9] -0.027 | ralimetinib 0.034 | [10] -0.004 | [11] 0.033 | [12] 0.072 | [13] 0.016 | [15] 0 | [16] 0.025
